Assay results taken from PubChem BioAssay AID620 (Sanford-Burnham Center for Chemical Genomics, 2007).
Screen size: about 87,000 compounds; about 360 (0.41%) were called active. Cut-off read from the data, not from the text of the source: active = cytotoxicity above about 50%; inactive = the rest. The list comes from a sample in which actives are over-represented; it also holds similar structures and randomly drawn compounds.

test: HT1080 cell viability loss – fluorescence readout (AID 620); conditions: at 10 µM, stronger effect = higher value;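 note: cells exposed to compound overnight then 4 h with Alamar Blue; 0% = vehicle DMSO and 100% = killing control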

Which cytotoxicity does the source give for O=C(CN(C(=O)Cn1nnc(-c2cccs2)n1)c1ccc2c(c1)OCCO2)NCC1CCCO1 (stereo not drawn) here?
The cytotoxicity was -1.3% (inactive).

With Cc1cccc2cc(C#N)c(SCC(=O)N3CC(=O)Nc4ccccc43)nc12 as the molecule, how does the cytotoxicity read?
Its cytotoxicity is 62.5% (active).

With Cc1n[nH]c(C)c1S(=O)(=O)N1CCCC(C(=O)NCc2cccs2)C1 (stereo not drawn) as the molecule, how does the cytotoxicity read?
Its cytotoxicity is 2.8% (inactive).

With Cc1c(C(=O)OC2CCC(C)CC2)[nH]c2c1C(=O)CCC2 (stereo not drawn) as the molecule, how does the cytotoxicity read?
The cytotoxicity was 0.6% (inactive).

For COc1ccc(N(CC(=O)Nc2cc(C)ccc2OC)S(=O)(=O)c2c(C)noc2C)cc1, which cytotoxicity is on record?
The cytotoxicity was -2.6% (inactive).

Which cytotoxicity does the source give for COc1cccc(/C(O)=C2\C(=O)C(=O)N(c3ccccn3)C2c2cccc(OC)c2OC)c1 (stereo not drawn) here?
Its cytotoxicity is 21.5% (inactive).

With COc1cc(C2=NOC(C(=O)NCc3ccccn3)C2)cc(OC)c1OC (stereo not drawn) as the molecule, how does the cytotoxicity read?
The cytotoxicity was -2.6% (inactive).

With CCOc1ccc(-c2cc(C(=O)N3CCN(c4ccccn4)CC3)c3ccccc3n2)cc1 as the molecule, how does the cytotoxicity read?
The cytotoxicity was 52.4% (active).

With Cn1c(SCC(=O)N2CCCc3ccccc32)nnc1-c1c[nH]c2ccccc12 as the molecule, how does the cytotoxicity read?
The cytotoxicity was 2.9% (inactive).

With CCOc1ccc(Br)cc1/C(C)=N\NC1=NCCN1 as the molecule, how does the cytotoxicity read?
Its cytotoxicity is 12.3% (inactive).

Which cytotoxicity does the source give for COCCn1c(N)c(S(=O)(=O)c2cccs2)c2nc3ccccc3nc21 here?
Its cytotoxicity is 11% (inactive).

Which cytotoxicity does the source give for CCCCCOc1ccc(C(=O)C(c2ccccc2)N2CCOCC2)cc1 (stereo not drawn) here?
The cytotoxicity was -2% (inactive).

With c1ccc2sc(-c3ccc4c(c3)OCO4)nc2c1 as the molecule, how does the cytotoxicity read?
Its cytotoxicity is 0.6% (inactive).

Which cytotoxicity does the source give for CCCCNC(=O)c1cc2c(=O)n3cccc(C)c3nc2n(Cc2ccncc2)c1=N here?
Its cytotoxicity is 54.1% (active).

With Cc1cccc2cc3c(N)c(C#N)sc3nc12 as the molecule, how does the cytotoxicity read?
Its cytotoxicity is 2.6% (inactive).

With CCn1c(CC(=O)Nc2ccccc2)nnc1SCC(=O)Nc1ccccc1C(=O)OC as the molecule, how does the cytotoxicity read?
Its cytotoxicity is 0.7% (inactive).

With COC(=O)Cn1nc(-c2ccccc2)c2ccccc2c1=O as the molecule, how does the cytotoxicity read?
Its cytotoxicity is 5.9% (inactive).

Which cytotoxicity does the source give for Cn1c(=O)c2c(-c3ccccc3)n(-c3ccccc3O)cc2n(C)c1=O here?
The cytotoxicity was 35.8% (inactive).

For Cc1ccc(C2NC(=O)c3ccccc3N2)s1 (stereo not drawn), which cytotoxicity is on record?
Its cytotoxicity is 57.7% (active).

For COC(=O)N1[C@H](C)C=C[C@]1(Cc1ccccc1)C(=O)OC, which cytotoxicity is on record?
The cytotoxicity was -24.7% (inactive).

Which cytotoxicity does the source give for O=C(c1ccc2c3c(cccc13)CC2)N1CCOCC1 here?
Its cytotoxicity is -18.7% (inactive).

Which cytotoxicity does the source give for O=C(c1ccco1)N1c2ccccc2Sc2ccccc21 here?
The cytotoxicity was 0.2% (inactive).

With COc1ccc(NS(=O)(=O)c2cc(C)ccc2NC(=O)c2cc(C)oc2C)cc1 as the molecule, how does the cytotoxicity read?
Its cytotoxicity is 67.9% (active).

Which cytotoxicity does the source give for CCOc1cc(S(=O)(=O)N2CCC(Cc3ccccc3)CC2)c(OCC)cc1-n1cnnn1 here?
Its cytotoxicity is -6.4% (inactive).

For CCN(CC)c1ccc(-c2nn3c(-c4n[nH]c5c4CCC5)nnc3s2)cc1, which cytotoxicity is on record?
The cytotoxicity was 55.1% (active).

For CC(SC(=S)N1CCOCC1)C(=O)O (stereo not drawn), which cytotoxicity is on record?
The cytotoxicity was 7.1% (inactive).

With COc1ccc(NC(=O)Nc2ncccc2C)cc1 as the molecule, how does the cytotoxicity read?
The cytotoxicity was 0.5% (inactive).

Which cytotoxicity does the source give for c1ccc(OCCOCCN2CCOCC2)cc1 here?
The cytotoxicity was -2.8% (inactive).

For O=C1NCCCC1C(=O)N1CCN(C(=O)c2ccco2)CC1 (stereo not drawn), which cytotoxicity is on record?
Its cytotoxicity is 1.1% (inactive).

For Cc1cc(N2CCN(C(=O)c3ccco3)CC2)n2ncc(-c3ccccc3)c2n1, which cytotoxicity is on record?
The cytotoxicity was 5.6% (inactive).

For CCCOc1c(OC)cccc1C1CC(=O)Nc2cc3c(cc21)OCCO3 (stereo not drawn), which cytotoxicity is on record?
Its cytotoxicity is -3.5% (inactive).

Which cytotoxicity does the source give for CCc1c(C)sc(NC(=O)C2CCCO2)c1C#N (stereo not drawn) here?
Its cytotoxicity is 0.6% (inactive).

With COc1ccc(C(=O)CSc2nc(SC)ns2)cc1OC as the molecule, how does the cytotoxicity read?
The cytotoxicity was 7.5% (inactive).

Which cytotoxicity does the source give for Cc1cccc2cc3c(N)c(C(=O)N4CCOCC4)sc3nc12 here?
The cytotoxicity was 59% (active).

With O=C(NCc1ccco1)C1CCC(CNS(=O)(=O)c2cccc3cccnc23)CC1 (stereo not drawn) as the molecule, how does the cytotoxicity read?
Its cytotoxicity is -8.6% (inactive).

With Cc1cc(C)c2nc(SCC(=O)Nc3ccccc3N3CCOCC3)c(C#N)cc2c1 as the molecule, how does the cytotoxicity read?
Its cytotoxicity is 4.9% (inactive).

With COc1ccc(C(=O)c2ccc(Cl)cc2)c2ccccc12 as the molecule, how does the cytotoxicity read?
Its cytotoxicity is -14.8% (inactive).

Which cytotoxicity does the source give for O=C(Nc1ccc(N2CCN(C(=O)c3ccc(Cl)cc3)CC2)cc1)c1cc2ccccc2o1 here?
Its cytotoxicity is 7% (inactive).

With O=C(CCl)Nc1cccc(-c2cnc3ccccc3n2)c1 as the molecule, how does the cytotoxicity read?
The cytotoxicity was 98.8% (active).

With CCOc1c(OC)cccc1C1CC(=O)Nc2cc(OC)c(OC)cc21 (stereo not drawn) as the molecule, how does the cytotoxicity read?
The cytotoxicity was -2.2% (inactive).

Which cytotoxicity does the source give for CNc1nc(-c2ccccn2)nnc1-c1ccccc1 here?
The cytotoxicity was 10.4% (inactive).

With Cn1c(=O)[nH]c2sc3c(c2c1=O)CC(C)(C)OC3 as the molecule, how does the cytotoxicity read?
The cytotoxicity was 27.1% (inactive).

With COC1=C(OC)c2ccccc2C(C(=O)O)N/C1=C(/C)Nc1ccncc1 (stereo not drawn) as the molecule, how does the cytotoxicity read?
The cytotoxicity was -1% (inactive).

For CC1=CC(C)(C)N(S(=O)(=O)c2ccc(C)cc2)c2cc(C)ccc21, which cytotoxicity is on record?
Its cytotoxicity is 63.7% (active).

With Cc1noc(C)c1CSc1nc2ccccc2c(=O)n1-c1ccc(Cl)cc1 as the molecule, how does the cytotoxicity read?
The cytotoxicity was -2.7% (inactive).

Which cytotoxicity does the source give for CSc1nc(-c2ccc(Cl)cc2)nn1S(=O)(=O)c1ccc(Cl)cc1 here?
Its cytotoxicity is -13% (inactive).

With O=C(C1CCCN(Cc2cccc(F)c2)C1)N1CCCCC1 (stereo not drawn) as the molecule, how does the cytotoxicity read?
The cytotoxicity was 14.1% (inactive).

For O=C(NC1CCCCCC1)C1CCN(C(=O)Cc2ccccc2)CC1, which cytotoxicity is on record?
The cytotoxicity was 3.1% (inactive).

For COc1cc(C2C(C#N)=C(N)Oc3cc(N(C)C)ccc32)cc2c1OCO2 (stereo not drawn), which cytotoxicity is on record?
The cytotoxicity was 63.3% (active).

With COc1ccccc1OCCn1cc(C#N)c2ccccc21 as the molecule, how does the cytotoxicity read?
Its cytotoxicity is -3.5% (inactive).

With Cc1ccc(C2C(C(=O)O)c3ccccc3C(=O)N2C)o1 (stereo not drawn) as the molecule, how does the cytotoxicity read?
Its cytotoxicity is 3.3% (inactive).

With C#CC(C)(CC)NC(=O)Cn1nnc(-c2ccc(S(C)(=O)=O)cc2)n1 (stereo not drawn) as the molecule, how does the cytotoxicity read?
Its cytotoxicity is -5.1% (inactive).

With CCOc1cc(C2CC(=O)Nc3cc(C)c(C)cc32)ccc1O (stereo not drawn) as the molecule, how does the cytotoxicity read?
The cytotoxicity was -0.2% (inactive).

For O=C(Cc1ccc(F)cc1)NCCc1ccccc1, which cytotoxicity is on record?
The cytotoxicity was -6.5% (inactive).

With CC(C)(C)C1(c2ccccc2)NC(=O)N(CC(=O)N2CCOCC2)C1=O (stereo not drawn) as the molecule, how does the cytotoxicity read?
Its cytotoxicity is 2.6% (inactive).

With CS(=O)(=O)N(CC(=O)N1CCN(c2ccccc2)CC1)C1CCCCC1 as the molecule, how does the cytotoxicity read?
Its cytotoxicity is -5.1% (inactive).

Which cytotoxicity does the source give for COc1ccc(Br)cc1/C(C)=N/NC1=NCCN1 here?
The cytotoxicity was -8.6% (inactive).

For COc1cc(-c2nnc3n2N=C(c2ccccc2)CS3)cc(OC)c1OC, which cytotoxicity is on record?
The cytotoxicity was 66.9% (active).
